Results taken from PubChem BioAssay AID493216 (National Center for Advancing Translational Sciences (NCATS), 2011).
The source made the active and inactive calls. Calls come from the whole dose curve.

Molecular target: Polyunsaturated fatty acid lipoxygenase ALOX12 (Homo sapiens) (UniProt P18054)
Assay: Inhibitors of 12-hLO (12-human lipoxygenase): Cuvette-Based Hit Assay for Validation of Followup Compounds
Conditions: purified 12-hLO, cuvette absorbance 234 nm
Protocol: The enzyme activity of 12-hLO was determined by a direct measurement of product formation by monitoring the absorbance at 234 nm in a 2 mL cuvette. IC50 values of inhibitors were obtained by measuring the enzymatic rate at a variety of concentrations (Carroll et al, Segraves et al). This assay was used to validate actives or inconclusive putative inhibitors identified in the primary screen (see related BioAssay AIDs). Assay Provider: Holman, T.R., University of California, Santa Cruz Screening Center PI: Austin, Christopher P. Screening Center: NIH Chemical Genomics Center
For control experiments, 2 mL of substrate buffer (10 uM arachidonic acid / 25 mM HEPES / 0.01% (v/v) Triton X-100, pH 8.0) was aliquoted in a cuvette with a magnetic stir bar. After equilibrium was ensured, an aliquot of inhibitor solvent was added (DMSO), and equilibrium was once again assured. The reaction was started by adding enzyme to the cuvette and the reaction was followed until completed. The inhibition experiments were performed as above, except the actual inhibitory compound was added instead of vehicle. To achieve an IC50, typically 5 concentrations of the inhibitor were studied. If the inhibitor concentration was constant, then five different reaction volumes were used. […] 3; No change in absorbance ensured. […] 5; No change in absorbance ensured. […]

Sequence of Polyunsaturated fatty acid lipoxygenase ALOX12 (Homo sapiens) (P18054 whole entry, looked up): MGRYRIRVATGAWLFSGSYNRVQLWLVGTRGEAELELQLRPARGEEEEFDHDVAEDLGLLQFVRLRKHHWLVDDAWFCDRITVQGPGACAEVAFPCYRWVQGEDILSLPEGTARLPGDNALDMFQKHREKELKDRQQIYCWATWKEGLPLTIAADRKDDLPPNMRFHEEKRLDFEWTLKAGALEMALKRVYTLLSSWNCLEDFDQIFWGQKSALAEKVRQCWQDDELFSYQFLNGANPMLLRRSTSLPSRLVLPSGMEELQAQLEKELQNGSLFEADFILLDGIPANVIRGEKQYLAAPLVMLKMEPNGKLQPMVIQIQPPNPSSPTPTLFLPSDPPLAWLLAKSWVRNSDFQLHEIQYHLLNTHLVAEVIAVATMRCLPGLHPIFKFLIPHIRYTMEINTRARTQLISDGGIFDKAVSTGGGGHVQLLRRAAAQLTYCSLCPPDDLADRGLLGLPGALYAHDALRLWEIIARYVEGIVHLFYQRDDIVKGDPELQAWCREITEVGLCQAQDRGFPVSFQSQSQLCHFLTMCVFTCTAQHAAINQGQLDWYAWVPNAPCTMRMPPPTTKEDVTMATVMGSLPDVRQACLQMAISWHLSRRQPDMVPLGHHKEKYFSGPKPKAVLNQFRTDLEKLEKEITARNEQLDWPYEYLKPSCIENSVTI

CC(Oc1ccc(Cl)cc1Cl)C(=O)Nc1ccc(S(=O)(=O)Nc2cnc3ccccc3n2)cc1 (stereo unspecified)
Potency: 22.6 µM (active)
